Results from PubChem BioAssay (NCI).
Values joined by “and” are separate entries in the source; they are usually repeats but may differ in a detail not shown here. Equal entries are not always repeated. Compounds without any hit were thinned out: in the full panel of roughly 83,000, 20% have a hit.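 Method: cells in 96-well plates; compound added at one concentration; 48 h incubation; percent growth measured; values under 10 scored active.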 Active and inactive are the calls of the source.

What was measured:
Experiment in all cases: NCI-60 one-dose screen, 48 h (100 = growth as untreated, 0 = no growth, -100 = all killed)
Settings in all cases: 10 µM unless noted
MOLT-4 leukemia = test system: MOLT-4 leukemia
SR leukemia = test system: SR leukemia
RPMI-8226 leukemia = test system: RPMI-8226 leukemia
OVCAR-8 ovarian = test system: OVCAR-8 ovarian
OVCAR-5 ovarian = test system: OVCAR-5 ovarian
OVCAR-4 ovarian = test system: OVCAR-4 ovarian
SK-OV-3 ovarian = test system: SK-OV-3 ovarian
IGROV1 ovarian = test system: IGROV1 ovarian
OVCAR-3 ovarian = test system: OVCAR-3 ovarian
NCI/ADR-RES ovarian = test system: NCI/ADR-RES ovarian
T-47D breast = test system: T-47D breast
BT-549 breast = test system: BT-549 breast
SW-620 colon = test system: SW-620 colon
MCF7 breast = test system: MCF7 breast
HCT-116 colon = test system: HCT-116 colon
HCC-2998 colon = test system: HCC-2998 colon
KM12 colon = test system: KM12 colon
HS 578T breast = test system: HS 578T breast
MDA-MB-435 melanoma = test system: MDA-MB-435 melanoma

| Compound | growth (MOLT-4 leukemia) | growth (SR leukemia) | growth (RPMI-8226 leukemia) | growth (OVCAR-8 ovarian) | growth (OVCAR-5 ovarian) | growth (OVCAR-4 ovarian) | growth (SK-OV-3 ovarian) | growth (IGROV1 ovarian) | growth (OVCAR-3 ovarian) | growth (NCI/ADR-RES ovarian) | growth (T-47D breast) | growth (BT-549 breast) | growth (SW-620 colon) | growth (MCF7 breast) | growth (HCT-116 colon) | growth (HCC-2998 colon) | growth (KM12 colon) | growth (HS 578T breast) | growth (MDA-MB-435 melanoma) |
| --- | --- | --- | --- | --- | --- | --- | --- | --- | --- | --- | --- | --- | --- | --- | --- | --- | --- | --- | --- |
| C/C(=C\c1ccn(-c2ccc(N)cc2F)n1)[C@@H]1C[C@@H]2O[C@]2(C)CCC[C@H](C)[C@H](O)[C@@H](C)C(=O)C(C)(C)[C@@H](O)CC(=O)O1 | 10.6% (inactive) | 13.8% (inactive) | 7.57% (active) | 18.7% (inactive) | 23.5% (inactive) | 61.1% (inactive) | 33.9% (inactive) | 34.8% (inactive) | -4.43% (active) | -11.9% (active) | 35.5% (inactive) | 19.7% (inactive) | 35.1% (inactive) | 16.7% (inactive) | 12.2% (inactive) | -15% (active) | 10.2% (inactive) | – | – |
| CC(C)COC(=O)Cc1ccccc1 | 103% (inactive) | 100% (inactive) | 103% (inactive) | 110% (inactive) | 106% (inactive) | 105% (inactive) | 105% (inactive) | 109% (inactive) | 111% (inactive) | – | – | 108% (inactive) | 107% (inactive) | 106% (inactive) | 105% (inactive) | 107% (inactive) | 105% (inactive) | 102% (inactive) | 106% (inactive) |
| COC12CC3(C)C(C4=CC(=O)OC4)CCC3(O)C3CCC4=CC(=O)CCC4(CO1)C32 (centres undefined) | 119% (inactive) | 117% (inactive) | 118% (inactive) | 99.9% (inactive) | 99.5% (inactive) | 105% (inactive) | 117% (inactive) | 98.6% (inactive) | 118% (inactive) | 113% (inactive) | 116% (inactive) | – | 105% (inactive) | 98.1% (inactive) | 101% (inactive) | 131% (inactive) | 114% (inactive) | – | 106% (inactive) |
| CN1CCc2cc3c(cc2C1O)OCO3 (centres undefined) | 111% (inactive) | 101% (inactive) | 94.4% (inactive) | 102% (inactive) and 109% (inactive) | 94.6% (inactive) and 94.1% (inactive) | 108% (inactive) | 97.9% (inactive) and 105% (inactive) | 117% (inactive) and 108% (inactive) | 17.1% (inactive) and 105% (inactive) | 95.9% (inactive) and 107% (inactive) | 69.3% (inactive) and 102% (inactive) | -78.9% (active) and 100% (inactive) | 96.1% (inactive) and 100% (inactive) | 79.5% (inactive) and 94.6% (inactive) | 104% (inactive) and 101% (inactive) | 102% (inactive) and 108% (inactive) | 57.8% (inactive) and 103% (inactive) | – | 37.8% (inactive) and 102% (inactive) |
| Nc1ccc(P(=O)(O)O)cc1 | 110% (inactive) and 112% (inactive) | 108% (inactive) and 115% (inactive) | 97.8% (inactive) and 104% (inactive) | 101% (inactive) and 98.4% (inactive) | 97.6% (inactive) and 99.8% (inactive) | 90.7% (inactive) | 104% (inactive) and 108% (inactive) | 97.9% (inactive) and 111% (inactive) | 107% (inactive) and 110% (inactive) | – | – | 115% (inactive) and 98.3% (inactive) | 103% (inactive) and 106% (inactive) | 103% (inactive) and 89.1% (inactive) | 112% (inactive) and 103% (inactive) | 100% (inactive) and 96% (inactive) | 109% (inactive) and 99.6% (inactive) | 110% (inactive) | 107% (inactive) and 105% (inactive) |
| CCN(CC)CCn1c(=O)n(C)c2ccccc21 | 104% (inactive) | 99.3% (inactive) | 113% (inactive) | 101% (inactive) | 117% (inactive) | 109% (inactive) | 106% (inactive) | 109% (inactive) | 106% (inactive) | 101% (inactive) | 109% (inactive) | 124% (inactive) | 105% (inactive) | 102% (inactive) | 111% (inactive) | 101% (inactive) | 99.8% (inactive) | – | 105% (inactive) |
| O=[N+]([O-])c1ccc(P(=O)(O)O)cc1 | 102% (inactive) | 94.8% (inactive) | 108% (inactive) | 103% (inactive) | 101% (inactive) | 96.2% (inactive) | 99.8% (inactive) | 102% (inactive) | 113% (inactive) | 103% (inactive) | – | 89.9% (inactive) | – | 91.2% (inactive) | 96.6% (inactive) | – | 115% (inactive) | – | 101% (inactive) |
| N#CCCc1ccccc1 | 94.5% (inactive) | 91.8% (inactive) | 111% (inactive) | 107% (inactive) | 98% (inactive) | 110% (inactive) | 111% (inactive) | 103% (inactive) | 119% (inactive) | 104% (inactive) | 112% (inactive) | 106% (inactive) | 102% (inactive) | 92% (inactive) | 104% (inactive) | 103% (inactive) | 109% (inactive) | – | 104% (inactive) |
| O=C(O)C(F)F | 102% (inactive) | 109% (inactive) | 114% (inactive) | 105% (inactive) | 106% (inactive) | 112% (inactive) | 98.5% (inactive) | 114% (inactive) | 115% (inactive) | 113% (inactive) | 96.6% (inactive) | 117% (inactive) | 90.4% (inactive) | 97.1% (inactive) | 107% (inactive) | 123% (inactive) | 103% (inactive) | – | 102% (inactive) |
| COc1ccc(/C=C(/C)[N+](=O)[O-])cc1OC | 0.86% (active) and -1.19% (active) | -21.8% (active) and -5.49% (active) | -17.9% (active) and -7.74% (active) | 6.5% (active) | 91.4% (inactive) and 66.7% (inactive) | 32.7% (inactive) | 112% (inactive) and 108% (inactive) | 10.8% (inactive) and -20.9% (active) | -94.1% (active) and -99.7% (active) | 74.7% (inactive) and 3.26% (active) | 2.51% (active) and -36.5% (active) | 60.2% (inactive) | -71.8% (active) and -74.3% (active) | -16.3% (active) and 4.76% (active) | -69.8% (active) and -100% (active) | – | 49% (inactive) and 37.1% (inactive) | – | 14.8% (inactive) and 8.73% (active) |
| CC(=O)OC1CC2(O)C(CCC3(C)C(c4ccc(=O)oc4)CCC32O)C2(C)CCC(OC3OC(CO)C(O)C(O)C3O)C=C12 (centres undefined) | -19.6% (active) | -15.3% (active) | -23.3% (active) | -55.6% (active) | -73.5% (active) | -64.4% (active) | -13.9% (active) | -26.5% (active) | -100% (active) | -61.6% (active) | -9.39% (active) | -85.4% (active) | -67.4% (active) | -23.4% (active) | -94.3% (active) | -63.3% (active) | -97.8% (active) | – | -90.2% (active) |
| O=C(O)CNCP(=O)(O)O | 92.4% (inactive) | 95.3% (inactive) | 99.1% (inactive) | 104% (inactive) | 120% (inactive) | 111% (inactive) | 113% (inactive) | 106% (inactive) | 119% (inactive) | – | 111% (inactive) | – | 110% (inactive) | 96.2% (inactive) | 103% (inactive) | 99.2% (inactive) | 113% (inactive) | 121% (inactive) | 104% (inactive) |
| CNC(=O)CCl | 118% (inactive) | 109% (inactive) | 106% (inactive) | 105% (inactive) | 107% (inactive) | 101% (inactive) | 102% (inactive) | 107% (inactive) | 113% (inactive) | – | – | 101% (inactive) | 107% (inactive) | 98.2% (inactive) | 99.6% (inactive) | – | 108% (inactive) | 104% (inactive) | – |
| Nc1cccnc1 | 101% (inactive) | 90.4% (inactive) | 105% (inactive) | 104% (inactive) | 116% (inactive) | 129% (inactive) | 105% (inactive) | 106% (inactive) | 119% (inactive) | 104% (inactive) | 106% (inactive) | 110% (inactive) | 105% (inactive) | – | 104% (inactive) | 101% (inactive) | 112% (inactive) | – | 122% (inactive) |
| NC(N)=NC(N)=Nc1ccc(Cl)cc1 | 93.3% (inactive) | 94.9% (inactive) | 94.2% (inactive) | 121% (inactive) | 92.1% (inactive) | 96.3% (inactive) | 110% (inactive) | 116% (inactive) | 105% (inactive) | 113% (inactive) | 109% (inactive) | 104% (inactive) | 102% (inactive) | 103% (inactive) | 109% (inactive) | 107% (inactive) | 112% (inactive) | – | 101% (inactive) |
| CCCC(C)SP(=S)(SC(C)CCC)SC(C)CCC (centres undefined) | 110% (inactive) | 110% (inactive) | 105% (inactive) | 107% (inactive) | 112% (inactive) | 110% (inactive) | 108% (inactive) | 109% (inactive) | 98.5% (inactive) | 99.9% (inactive) | 100% (inactive) | 99.8% (inactive) | 91.7% (inactive) | 95.1% (inactive) | 101% (inactive) | – | 97.3% (inactive) | – | 97.3% (inactive) |
